Assay results published in PubChem BioAssay AID1159580 (chemical genetic matrix, 2015).
Hit rate of the full screen: of about 5,500 compounds, about 2,000 (36%) were called active. Not shown: some 18% with an inconclusive outcome. Rule as the data show it: active = normalized growth mostly below about 0.91 (no sharp cut-off); inconclusive = no clear call, values can overlap the other calls; inactive = mostly above about 0.92. This is one part of the list.

Assay: chemical genetic growth profiling, strain panel (AID 1159580);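 also: tested at 20 µM; growth read once vehicle control cultures reached saturation at 30 °C; 1 = growth at the plate median or of vehicle wells; lower values mean less growth of the strain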
Conditions: growth OD
[1] = S. cerevisiae deletion strains, locus YHR030C, strain SLT2, hits give low values
[2] = S. cerevisiae deletion strains, locus YHR079C, strain IRE1, hits give low values
[3] = S. cerevisiae deletion strains, locus YJL095W, strain BCK1, hits give low values
[4] = S. cerevisiae deletion strains, locus YJR066W, strain TOR1, hits give low values
[5] = S. cerevisiae deletion strains, locus YLR113W, strain HOG1, hits give low values
[6] = S. cerevisiae deletion strains, locus YNL183C, strain NPR1, hits give low values
[7] = S. cerevisiae deletion strains, locus YOR231W, strain MKK1, hits give low values
[8] = S. cerevisiae deletion strains, locus YPL256C, strain CLN2, hits give low values

Measured: normalized growth

O=C(Nc1ccc(Cl)c(Cl)c1)c1ccccc1
inactive: S. cerevisiae deletion strains, locus YDL101C, strain DUN1, hits give low values 0.931 | S. cerevisiae deletion strains, locus YDR150W, strain NUM1, hits give low values 0.889 | S. cerevisiae deletion strains, locus YNL128W, strain TEP1, hits give low values 0.933 | S. cerevisiae deletion strains, locus YNL153C, strain GIM3, hits give low values 0.942
active: S. cerevisiae deletion strains, locus YAL013W, strain DEP1, hits give low values 0.885 | S. cerevisiae deletion strains, locus YBR229C, strain ROT2, hits give low values 0.892 | S. cerevisiae deletion strains, locus YEL061C, strain CIN8, hits give low values 0.813 | S. cerevisiae deletion strains, locus YGR078C, strain PAC10, hits give low values 0.84 | [1] 0.579 | S. cerevisiae deletion strains, locus YHR087W, strain rtc3, hits give low values 0.846 | S. cerevisiae deletion strains, locus YJR043C, strain POL32, hits give low values 0.906 | S. cerevisiae deletion strains, locus YJR075W, strain HOC1, hits give low values 0.771 | S. cerevisiae deletion strains, locus YLR039C, strain RIC1, hits give low values 0.271 | S. cerevisiae deletion strains, locus YLR058C, strain SHM2 (second series), hits give low values 0.876 | S. cerevisiae deletion strains, locus YLR085C, strain ARP6, hits give low values 0.504 | S. cerevisiae deletion strains, locus YLR262C, strain YPT6, hits give low values 0.318 | S. cerevisiae deletion strains, locus YML094W, strain GIM5, hits give low values 0.797 | S. cerevisiae deletion strains, locus YMR219W, strain ESC1, hits give low values 0.895 | S. cerevisiae deletion strains, locus YMR307W, strain GAS1, hits give low values 0.453 | S. cerevisiae deletion strains, locus YNL298W, strain CLA4 (second series), hits give low values 0.747 | S. cerevisiae deletion strains, locus YNL322C, strain KRE1, hits give low values 0.8 | S. cerevisiae deletion strains, locus YNR030W, strain Alg12, hits give low values 0.761 | S. cerevisiae deletion strains, locus YPL055C, strain LGE1, hits give low values 0.754 | S. cerevisiae deletion strains, locus YPL241C, strain CIN2, hits give low values 0.754 | S. cerevisiae deletion strains, locus YPR135W, strain CTF4, hits give low values 0.406 | S. cerevisiae strains, strain wild type, hits give low values 0.908

O=P(O)(O)C(O)(Cc1cccnc1)P(=O)(O)O
inactive: [1] 0.969 | [2] 0.963 | [3] 0.969 | [4] 0.936 | [5] 0.919 | [6] 0.897 | [7] 0.966 | [8] 0.933

O=C(Nc1ccc(C(=O)O)c(O)c1)c1ccccc1
inactive: S. cerevisiae deletion strains, locus YAL021C, strain ccr4, hits give low values 0.968 | S. cerevisiae deletion strains, locus YAL026C, strain drs2, hits give low values 0.982 | S. cerevisiae deletion strains, locus YAL030W, strain snc1, hits give low values 0.952 | S. cerevisiae deletion strains, locus YBL061C, strain skt5, hits give low values 0.977 | S. cerevisiae deletion strains, locus YBR009C, strain hhf1, hits give low values 0.97 | S. cerevisiae deletion strains, locus YBR023C, strain chs3, hits give low values 0.991 | S. cerevisiae deletion strains, locus YBR171W, strain sec66, hits give low values 0.968 | S. cerevisiae deletion strains, locus YBR231C, strain swc5, hits give low values 0.972 | S. cerevisiae deletion strains, locus YBR279W, strain paf1, hits give low values 0.989 | S. cerevisiae deletion strains, locus YCL011C, strain gbp2, hits give low values 0.979 | S. cerevisiae deletion strains, locus YCL016C, strain dcc1, hits give low values 0.979 | S. cerevisiae deletion strains, locus YCL061C, strain MRC1, hits give low values 0.989 | S. cerevisiae deletion strains, locus YCL069W, strain vba3, hits give low values 0.987 | S. cerevisiae deletion strains, locus YCR088W, strain abp1, hits give low values 0.987 | S. cerevisiae deletion strains, locus YDL005C, strain med2, hits give low values 0.978 | S. cerevisiae deletion strains, locus YDL040C, strain nat1, hits give low values 0.976 | S. cerevisiae deletion strains, locus YDR001C, strain nth1, hits give low values 0.964 | S. cerevisiae deletion strains, locus YDR069C, strain doa4, hits give low values 0.974 | S. cerevisiae deletion strains, locus YDR137W, strain rgp1, hits give low values 0.916 | S. cerevisiae deletion strains, locus YDR159W, strain sac3, hits give low values 0.985 | S. cerevisiae deletion strains, locus YDR195W, strain ref2 0.952 | S. cerevisiae deletion strains, locus YDR297W, strain sur2, hits give low values 0.976 | S. cerevisiae deletion strains, locus YDR334W, strain swr1, hits give low values 0.942 | S. cerevisiae deletion strains, locus YDR335W, strain msn5, hits give low values 0.972 | S. cerevisiae deletion strains, locus YDR392W, strain spt3, hits give low values 0.986 | S. cerevisiae deletion strains, locus YEL003W, strain gim4, hits give low values 0.974 | S. cerevisiae deletion strains, locus YEL037C, strain rad23, hits give low values 0.992 | S. cerevisiae deletion strains, locus YEL061C, strain CIN8 (second series), hits give low values 0.976 | S. cerevisiae deletion strains, locus YER015W, strain faa2, hits give low values 0.968 | S. cerevisiae deletion strains, locus YER016W, strain bim1, hits give low values 0.979 | S. cerevisiae deletion strains, locus YER111C, strain swi4, hits give low values 0.992 | S. cerevisiae deletion strains, locus YER155C, strain BEM2 (second series), hits give low values 0.967 | S. cerevisiae deletion strains, locus YFR010W, strain ubp6, hits give low values 0.963 | S. cerevisiae deletion strains, locus YGL167C, strain pmr1, hits give low values 0.989 | S. cerevisiae deletion strains, locus YGL173C, strain kem1, hits give low values 0.967 | S. cerevisiae deletion strains, locus YGL227W, strain vid30, hits give low values 0.974 | S. cerevisiae deletion strains, locus YGL240W, strain doc1, hits give low values 0.977 | S. cerevisiae deletion strains, locus YGL253W, strain hxk2, hits give low values 0.986 | S. cerevisiae deletion strains, locus YHR013C, strain ard1, hits give low values 0.962 | S. cerevisiae deletion strains, locus YHR027C, strain rpn1, hits give low values 0.964 | [1] 0.937 | [2] 0.939 | S. cerevisiae deletion strains, locus YHR142W, strain chs7, hits give low values 0.968 | S. cerevisiae deletion strains, locus YJL092W, strain hpr5, hits give low values 0.999 | S. cerevisiae deletion strains, locus YJL095W, strain BCK1 (second series), hits give low values 0.981 | [3] 0.976 | S. cerevisiae deletion strains, locus YJL115W, strain asf1, hits give low values 0.974 | S. cerevisiae deletion strains, locus YJL129C, strain trk1, hits give low values 0.999 | S. cerevisiae deletion strains, locus YJL154C, strain vps35, hits give low values 0.965 | S. cerevisiae deletion strains, locus YJL164C, strain tpk1, hits give low values 0.983 | S. cerevisiae deletion strains, locus YJL166W, strain qcr8, hits give low values 0.973 | S. cerevisiae deletion strains, locus YJL187C, strain SWE1, hits give low values 0.984 | [4] 0.908 | S. cerevisiae deletion strains, locus YKL160W, strain elf1, hits give low values 0.981 | S. cerevisiae deletion strains, locus YKR026C, strain gcn3, hits give low values 0.99 | S. cerevisiae deletion strains, locus YKR091W, strain srl3, hits give low values 0.984 | S. cerevisiae deletion strains, locus YLL001W, strain dnm1, hits give low values 0.983 | S. cerevisiae deletion strains, locus YLL026W, hits give low values 0.958 | S. cerevisiae deletion strains, locus YLL041C, strain sdh2, hits give low values 0.979 | S. cerevisiae deletion strains, locus YLR027C, strain aat2, hits give low values 0.968 | [5] 0.974 | S. cerevisiae deletion strains, locus YLR221C, strain rsa3, hits give low values 0.984 | S. cerevisiae deletion strains, locus YLR258W, strain gsy2, hits give low values 0.987 | S. cerevisiae deletion strains, locus YLR262C, strain YPT6 (second series), hits give low values 0.938 | S. cerevisiae deletion strains, locus YLR320W, strain mms22, hits give low values 0.973 | S. cerevisiae deletion strains, locus YLR342W, strain FKS1, hits give low values 0.978 | S. cerevisiae deletion strains, locus YLR357W, strain rsc2, hits give low values 1 | S. cerevisiae deletion strains, locus YLR370C, strain arc18, hits give low values 0.975 | S. cerevisiae deletion strains, locus YLR384C, strain iki3, hits give low values 0.962 | S. cerevisiae deletion strains, locus YML120C, strain ndi1, hits give low values 0.986 | S. cerevisiae deletion strains, locus YMR058W, strain fet3, hits give low values 0.984 | S. cerevisiae deletion strains, locus YMR125W, strain sto1, hits give low values 0.984 | S. cerevisiae deletion strains, locus YMR129W, hits give low values 0.989 | S. cerevisiae deletion strains, locus YMR205C, strain PFK2, hits give low values 0.969 | S. cerevisiae deletion strains, locus YMR231W, strain pep5, hits give low values 0.984 | S. cerevisiae deletion strains, locus YNL071W, strain lat1, hits give low values 0.978 | [6] 0.92 | S. cerevisiae deletion strains, locus YNL209W, strain ssb2, hits give low values 0.957 | S. cerevisiae deletion strains, locus YNL248C, strain rpa49, hits give low values 0.986 | S. cerevisiae deletion strains, locus YNL322C, strain KRE1 (second series), hits give low values 0.97 | S. cerevisiae deletion strains, locus YNR049C, strain mso1, hits give low values 0.967 | S. cerevisiae deletion strains, locus YOR001W, strain rrp6, hits give low values 0.982 | S. cerevisiae deletion strains, locus YOR070C, strain gyp1, hits give low values 0.976 | S. cerevisiae deletion strains, locus YOR080W, strain dia2, hits give low values 0.975 | S. cerevisiae deletion strains, locus YOR083W, strain WHI5, hits give low values 0.984 | S. cerevisiae deletion strains, locus YOR106W, strain vam3, hits give low values 0.989 | [7] 0.941 | S. cerevisiae deletion strains, locus YOR265W, strain rbl2, hits give low values 0.988 | S. cerevisiae deletion strains, locus YOR270C, strain vph1, hits give low values 0.972 | S. cerevisiae deletion strains, locus YOR290C, strain snf2, hits give low values 0.99 | S. cerevisiae deletion strains, locus YPL051W, strain arl3, hits give low values 0.981 | S. cerevisiae deletion strains, locus YPL078C, strain atp4, hits give low values 0.97 | S. cerevisiae deletion strains, locus YPL106C, strain sse1, hits give low values 0.918 | S. cerevisiae deletion strains, locus YPL240C, strain hsp82, hits give low values 0.982 | [8] 0.963
